Test in all cases: qHTS profiling for inhibitors of Plasmodium falciparum proliferation (AID 504749); note: nearly all actives have a fitted effect of over 60% in size
Common to all, as to conditions: P. falciparum in erythrocytes, SYBR Green DNA, 72 h; series mostly up to 28.7 µM

One test concerns ICS. Summed up: (§1)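 Fluorescence of SYBR Green-bound parasite DNA, read at 485/535 nm, served as the growth measure. Infected erythrocytes were cultured with compound 72 h; artemisinin (0.29 uM) and DMSO wells defined the normalization range.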
For a further test, the system named is JCK. Put shortly:
as §1

For another test, the system named is P93_24. Put shortly:
as §1

A further test relates to N140. Summed up: as §1
The next test concerns P94_40. Summed up: as §1
A further test relates to PAD. Put shortly: as §1
The subject of another test is PC15. Summed up:
as §1

The next test deals with PC49. Put shortly: as §1
Another test relates to HB3. Put shortly: as §1
Another test deals with PC26. Put shortly: as §1

Records with an inconclusive call do not appear. The source made the active and inactive calls. Calls come from the whole dose curve; as a rule, active = well fitted inhibition curve with a large enough effect; inconclusive = small, poorly fitted or top-dose-only effect; inactive = flat fitted curve, though single readings scatter.
Potency is the fitted concentration of half-maximal effect.

As for `O=C1CSC2(CCN(CCCN3c4ccccc4Sc4ccc(Cl)cc43)CC2)N1`, the Potency is 12.6 µM (active) in the test with ICS and 8.91 µM (active) in the test on P93_24. In addition, the Potency result in the test on JCK was “inactive”.
Regarding `O=CCCCC=O`, the Potency in the test with ICS was 7.08 µM (active). For the same compound, the Potency entry with JCK, in the test on N140, in the test with P94_40, in the test with PAD, in the test with PC15 and in the test on PC49 was “inactive” in each case.
Take `CC1=C(/C=C/C(C)=C/C=C/C(C)=C/CO)C(C)(C)CCC1`: the Potency in the test on ICS is 7.08 µM (active); in the test on N140, 8.91 µM (active). In addition, the Potency entry with JCK was “inactive”.
Consider `O=C(Nc1ccc(Br)cc1)c1cc(Br)c(Br)s1`, for which the Potency result with PC15 and in the test with PC49 was “inactive” each time.
`CC1(C)C(C=C(Cl)Cl)C1C(=O)OCc1cccc(Oc2ccccc2)c1` (centres undefined): the Potency result in the test on HB3, in the test on JCK, with N140, in the test on P93_24, with P94_40 and in the test on PAD was “inactive” in each case. Further, the Potency entry in the test with PC15, in the test with PC26 and in the test with PC49 was “inactive” each time.
Consider `O=C(Nc1cccc(C(F)(F)F)c1)c1cc(Br)cc(Br)c1O`, for which the Potency in the test with ICS was 8.91 µM (active); in the test with JCK, 10 µM (active); in the test with N140, 11.2 µM (active).
On to `O=S(=O)(O)c1cc(O)c2c(N=Nc3ccc(Nc4ccccc4)c4c(S(=O)(=O)O)cccc34)cc(S(=O)(=O)O)cc2c1`, for which the Potency entry with HB3, in the test with JCK and in the test on PAD was “inactive” throughout.
With `CN(C)CCCN1c2ccccc2C(C)(C)c2ccccc21`, the Potency result in the test on HB3, in the test with JCK, with PAD and in the test with PC49 was “inactive” throughout.
With `C#C[C@]1(O)CC[C@H]2[C@@H]3CCC4=CCCC[C@@H]4[C@H]3C(=C)C[C@@]21CC`, the Potency entry in the test with HB3, in the test on JCK, with PC15 and in the test with PC26 was “inactive” each time. Besides, the Potency in the test with ICS is 10 µM (active).

Values taken from PubChem BioAssay (NCATS).
